The sample as a whole holds a higher share of hits than the screen did.
Pf Dd2 inh = Plasmodium falciparum Dd2 growth inhibition; P. falciparum Dd2 growth, SYBR Green, 72 h; Potency, µM (titrated, usually from 28.9 µM), without a hit: top-dose activity, negative = inhibition, most hits filed as inhibitors; 4.3% of 120,000 active; AID 1347417; active means well fitted inhibition curve with a large enough effect;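 further: plate controls were DMSO vehicle for no effect and reference drug for full effect; nearly all actives have a fitted effect of over 65% in size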
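Infected erythrocytes (Dd2, 0.3% parasitemia, 2.5% hematocrit final) are added to compound in RPMI-1640/Albumax II medium, grown 72 h at 37C in low oxygen, then lysed with saponin/Triton-X containing SYBR Green and read by fluorescence.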
* marks the source's active call; other numbers are inactive results; [ ] = another dose, or the depositor's remark. Potency means the concentration at half of the fitted maximal effect.

`CCOC(=O)Cc1ccc(NC(=O)NCc2cccn2Cc2ccccc2)cc1` gave Pf Dd2 inh -28%.
`O=C(C[C@H]1NC(=O)c2ccccc2NC1=O)Nc1ncn[nH]1` gave Pf Dd2 inh -6%.
COC[C@@H]1CN(S(=O)(=O)c2c(C)noc2C)C[C@H]1c1ccncc1 was read as Pf Dd2 inh -4%.
Screening O=C(NC1CCN(c2cc(-c3cccs3)[nH]n2)CC1)c1cccc(Cl)c1 returned Pf Dd2 inh inactive.
For O=C1NCCCCCCN(C(=O)c2ccoc2)[C@H]2C[C@H](C(=O)N3CCN(c4ccccn4)CC3)C[C@@H]12 the results were Pf Dd2 inh inactive.
Screening CN1CC(=O)N(C2CCNCC2)Cc2c(NCCO)ncnc21 returned Pf Dd2 inh 7%.
Screening Cc1ccc(-c2nn3c(C)nnc3c3ccccc23)cc1S(=O)(=O)NC(C)(C)CO returned Pf Dd2 inh -29%.
For COc1ccc(-c2n[nH]c3c2CC(=O)N(Cc2ccccc2F)C3)cc1F the results were Pf Dd2 inh -20%[44.1 µM].
`COC(=O)c1cc2n(n1)CCN(C(=O)C(C)Oc1ccccc1)C2` (centres undefined) gave Pf Dd2 inh -1%.
For CCOC(=O)c1cccc(NC(=O)CCc2nc3cccnc3n2-c2ccccc2)c1 the results were Pf Dd2 inh 85%.
For c1cnc2nc(-c3ccsc3)[nH]c2c1 the results were Pf Dd2 inh -19%[44.1 µM].
For Cc1ccc(-n2cc(CN3CCN4CCCC4C3)c(-c3cccc(C)c3)n2)cc1 (centres undefined) the results were Pf Dd2 inh 13µM*.
For CCOc1ccc(CC(=O)NC2CCN(c3cc(-c4ccccc4)[nH]n3)C2)cc1OCC (centres undefined) the results were Pf Dd2 inh 7.9µM*.
`Cc1ccc(Nc2c(-c3ccc(C)cc3)nc3c(C)cccn23)cc1` gave Pf Dd2 inh -29%.
C=CCC1(CO)CCCN(C(=O)CCCOc2ccccc2)C1 (centres undefined) was read as Pf Dd2 inh -27%.
`CCC(=O)N1CCc2cc(Br)cc(S(=O)(=O)CCC(=O)NCCc3ccccc3Cl)c21` gave Pf Dd2 inh 11µM*.
For COc1cccc(CN2CCCC(Nc3cc(N)ncn3)C2)c1 (centres undefined) the results were Pf Dd2 inh -19%.
For COCCN1Cc2nc(Nc3ccc(C(F)(F)F)cc3)ccc2OCC1=O the results were Pf Dd2 inh 13µM*.
COc1cccc(Nc2cc(CN3CCC(C)(NC(C)=O)CC3)cc(OC)c2)c1 was read as Pf Dd2 inh inactive.
`CCn1cc2c3c(cccc31)CN(C(=O)CC(C)(C)C)CC2` gave Pf Dd2 inh -5%.
Screening C1CC2(CCN1)CC(OCC1CC1)CCO2 (centres undefined) returned Pf Dd2 inh 25%.
Cc1ccccc1OCCCCn1c(C2CC(=O)N(c3ccccc3Cl)C2)nc2ccccc21 (centres undefined) was read as Pf Dd2 inh 14%.
Screening CCc1cccc(NC(=O)CC2CCCN(c3cn[nH]c(=O)c3)C2)c1 (centres undefined) returned Pf Dd2 inh 7%.
O=C1CCN(S(=O)(=O)c2ccccc2)CCCN(C(=O)c2cccs2)CCN1 was read as Pf Dd2 inh 9%.
For O=C1N(Cc2ccccc2)C[C@H]2CN(Cc3cccs3)CCN12 the results were Pf Dd2 inh -28%[44.1 µM].
For COc1cccc(CN2CCOCCNC(=O)CC2)c1 the results were Pf Dd2 inh -12%.
For O=C(Cn1c(=O)oc2ccccc21)N1CCC2(CC1)NCCc1c2[nH]c2ccccc12 the results were Pf Dd2 inh 8.9µM*.
For COc1cc(C(=O)Nc2nc3c(s2)C[C@]2(C)CC[C@@H]4[C@H](OC(=O)[C@H]4C)[C@H]2[C@@H]3C)cc(OC)c1OC the results were Pf Dd2 inh -25%.
`C=CCn1nc(C)c(CN2CCC(Oc3ccccc3OC)(C(=O)O)CC2)c1C` gave Pf Dd2 inh 4%.
CCn1c2ccccc2c2nnc(N3CCN(c4cccc(Cl)c4)CC3)nc21 was read as Pf Dd2 inh -4%.
For Cc1ncc(S(C)(=O)=O)c(NCCn2nc(C)nc2C)n1 the results were Pf Dd2 inh 23%.
Screening C=CCC1(CO)CCCN(CCOc2ccc(C)cc2Cl)C1 (centres undefined) returned Pf Dd2 inh 8.9µM*.
For CC(C)c1noc(CN(C)C(=O)c2csc3nc(-c4ccc(F)cc4)cn23)n1 the results were Pf Dd2 inh -29%.
For O=C(c1cccnc1OC1CCN(S(=O)(=O)c2ccccc2)C1)N1CCCCC1 (centres undefined) the results were Pf Dd2 inh inactive.
O=C(Nc1ccc([C@H]2OCC(=O)N(Cc3cccnc3)[C@@H]2CO)cc1)c1ccnc(Cl)c1 was read as Pf Dd2 inh -1%.
